From PubChem
MEX-5 binding – MEX-5 zinc finger RNA-binding disruptors – biochemical, C. elegans, fluorescence polarization, MLPCN library, primary screen; MEX-5/FITC-TCR2 RNA binding; active compounds read low; AID 1832, 2009; Zinc finger protein mex-5 (Caenorhabditis elegans), Q9XUB2; activity score (negative = inhibition of binding), % at 10 µM; 300,000 compounds, 0.38% hits;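 active = inhibition past about -25% in most replicates, and total fluorescence under double the plate's negative control median, limit read from the data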;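 note: 0% = DMSO and -100% = 5 µM competing unlabeled TCR2 RNA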
GLD-1 TGE inh – GLD-1/TGE RNA complex disruptors, primary screen, biochemical, fluorescence polarization; AID 2280, 2010; inhibition, % at 5.96 µM; 320,000 compounds, 0.44% hits; purified GLD-1 + fluorescein TGE RNA;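 active = percent inhibition above a per-plate cutoff, the plate mean of test compounds plus 3 SD, cut at about 30% in these data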;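 note: 0% = DMSO wells with GLD-1 and probe and 100% = wells lacking GLD-1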
Target sequence (Q17339 whole entry, looked up): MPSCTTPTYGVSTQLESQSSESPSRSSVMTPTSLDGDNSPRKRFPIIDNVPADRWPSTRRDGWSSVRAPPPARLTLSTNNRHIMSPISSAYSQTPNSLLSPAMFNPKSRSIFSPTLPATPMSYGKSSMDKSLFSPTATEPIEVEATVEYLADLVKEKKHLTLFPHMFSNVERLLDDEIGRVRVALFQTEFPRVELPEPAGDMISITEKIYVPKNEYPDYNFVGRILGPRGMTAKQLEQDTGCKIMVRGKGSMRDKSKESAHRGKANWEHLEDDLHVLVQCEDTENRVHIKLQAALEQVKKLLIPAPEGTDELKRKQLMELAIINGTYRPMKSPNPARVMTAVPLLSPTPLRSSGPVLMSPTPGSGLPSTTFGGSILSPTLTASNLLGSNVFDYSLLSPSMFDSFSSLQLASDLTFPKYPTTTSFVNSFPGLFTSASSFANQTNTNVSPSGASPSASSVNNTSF
MCL1-BIM inh – inhibitors of MCL1 binding to BIM-BH3, primary screen, biochemical, fluorescence polarization | Induced myeloid leukemia cell differentiation protein Mcl-1 (Homo sapiens), Q07820 | GST-MCL1 / FITC-Bim-BH3 fluorescence polarization | inhibition, % at 10.9 µM | 320,000 compounds, 0.68% hits;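 active = inhibition above the mean inhibition of all tested compounds plus 3 SD, set per campaign, cut at about 40% in these data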;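 note: 0% = DMSO wells and 100% = unlabeled Bim-BH3 peptide control; higher means more loss of mP so more displacement of Bim peptide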
Bcl-xL primary – inhibitors of human Bcl-xL, primary screen, biochemical, fluorescence polarization, HTS; GST-Bcl-xL / FITC-Bim BH3 peptide fluorescence polarization; inhibition, % at 10.9 µM; 320,000 compounds, 0.7% hits;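 active = inhibition above the mean of all tested compounds plus 3 SD, cutoff set per campaign, cut at about 30% in these data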;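 note: 0% = DMSO wells and 100% = unlabeled Bim-BH3 peptide competitor; inhibitors lower millipolarization by displacing the labeled peptide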
Target sequence (Q07817 whole entry, looked up): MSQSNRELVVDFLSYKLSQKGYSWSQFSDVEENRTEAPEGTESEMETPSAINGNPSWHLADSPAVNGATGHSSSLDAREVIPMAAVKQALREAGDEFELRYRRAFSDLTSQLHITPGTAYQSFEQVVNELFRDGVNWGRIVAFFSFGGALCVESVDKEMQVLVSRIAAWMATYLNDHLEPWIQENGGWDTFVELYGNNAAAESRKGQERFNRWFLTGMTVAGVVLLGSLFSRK
E coli Lon inh – inhibitors of E. coli Lon protease, primary screen, biochemical, fluorescence polarization; inhibition, % at 7.94 µM; P0A9M0; purified E. coli Lon protease; 360,000 compounds, 0.42% hits; in the data active = inhibition above about 13%, passing the limit was not always enough;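 note: 0% = enzyme with probe and DMSO and 100% = no enzyme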
EBV gp42 block – Epstein-Barr virus gp42 inhibitors, primary screen, biochemical, uHTS, fluorescence polarization; Glycoprotein 42 (Epstein-Barr virus (strain AG876)), Q1HVG2; Fluorescence polarization binding assay, mP read-out; inhibition, % (tested at 21.74 µM); 220,000 compounds, 0.42% hits; AID 1085, 2008; in the data active = inhibition above about 50%
BCLXL inh confirm – Bcl-xL inhibitors blocking Bim BH3 binding, confirmation, counter-screen for MCL1 inhibitor project, biochemical, fluorescence polarization; shares compounds with MCL1-BIM inh; GST-Bcl-xL / FITC-Bim BH3 peptide FP binding; inhibition, % at 10.9 µM; 1,700 compounds, 54% hits;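 active = inhibition above a cutoff equal to the mean inhibition of all tested compounds plus 3 SD, cut at about 30% in these data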;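 note: 0% = DMSO wells and 100% = unlabeled Bim BH3 control peptide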
MCL1 BIM confirm – inhibitors of MCL1 binding to BIM-BH3, confirmation, biochemical, fluorescence polarization, triplicate. shares compounds with MCL1-BIM inh. GST-MCL1 / FITC-Bim-BH3 fluorescence polarization. inhibition, % at 10.9 µM. 1,700 compounds, 61% hits;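 active = inhibition above the average of all tested compounds plus 3 SD, cut at about 40% in these data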;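 note: 0% = DMSO wells and 100% = unlabeled Bim-BH3 control peptide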
* marks the source's active call; other numbers are inactive results; ? = inconclusive; nt = no result shown. A selection: hits, their analogues and other compounds. The true share with any hit is near 1.5%.

SMILES	MEX-5 binding	GLD-1 TGE inh	MCL1-BIM inh	Bcl-xL primary	E coli Lon inh	EBV gp42 block	BCLXL inh confirm	MCL1 BIM confirm
COCc1cc(=O)c2ccccc2o1	nt	0.9	nt	nt	-5.8	nt	nt	nt
N#CC(C(=O)NC1CCCCC1)c1nc2ccccc2nc1N1CCN(c2ccccc2F)CC1 (centres undefined)	nt	5.5	-9.9	22.8	0.9	14.8	nt	nt
O=C(O)c1cc(O)c2c(c1)C(=O)c1cc(O)cc(O)c1C2=O	-16.5	6.3	40.6*	23.5	14.4	3.6	20.9	33.9
CCN(CC)C(=O)C1=C(C)N(CCCOC)C(=O)C(CC(=O)NCCCN(C)C)C1 (centres undefined)	nt	nt	nt	nt	-4.6	nt	nt	nt
CCn1c(O)c(/C=N/N=C/c2ccccc2)c2ccc(C3=NNC(=O)CC3)cc21	-12.5	-30.2	90.0*	48.8*	-79.4	59.6*	95.7*	109.0*
O=S(=O)(O)c1cccc2c(N=Nc3ccc(O)c4ncccc34)cccc12	-92.3*	7.8	72.1*	26.9	4.2	nt	34.1*	82.3*
CCN1CCN(C(=O)CN(CC)S(=O)(=O)c2ccc(F)cc2)CC1	-0.2	-0.4	-0.6	0.9	-1.7	nt	nt	nt
COc1cc(OC)c(OC)cc1/C=C1/Cc2ccccc2C1=O	?	-74.7	111.5*	18.3	-86.0	nt	84.5*	102.8*
C#CCOc1ccc2ccccc2c1/C=C(/C#N)c1ccc(C(=O)O)cc1	-0.7	0.2	-18.3	-6.4	-2.6	nt	nt	nt
NC(=O)c1cc2ccccc2oc1=NCc1ccccc1	-3.0	0.5	6.3	7.4	4.5	-8.2	nt	nt
COc1cc(O)c(C(C)=O)c(CC(=O)O)c1	-9.7	12.9	40.9*	12.9	6.8	-1.5	20.2	34.5
O=C(Cn1cnc2sc(-c3ccccc3)cc2c1=O)NCc1ccco1	nt	-3.9	61.5*	4.0	0.5	33.2	22.3	62.0*
NC(=S)N/N=C/c1ccccc1O	-2.8	-1.7	14.9	8.9	7.5	-5.8	nt	nt
CCOc1ccc(-c2nc3scc(-c4cccs4)c3c(=O)[nH]2)cc1	0.2	-0.9	1.9	5.3	0.0	-9.2	nt	nt
COc1cccc(/C=N/NC(=S)Nc2cccc(C(=O)O)c2)c1O	-4.0	-6.8	55.9*	13.2	-5.4	0.7	21.8	72.2*
COc1cc(SSc2cc(OC)cc([N+](=O)[O-])c2N)c(N)c([N+](=O)[O-])c1	0.2	6.8	54.8*	26.3	4.3	-28.3	30.6*	52.9*
COc1cccc(N2CCN(C(=O)c3ccc(Cl)c(NC4=NC5CS(=O)(=O)CC5S4)c3)CC2)c1 (centres undefined)	1.9	3.4	5.1	2.1	-6.4	nt	nt	nt
CC(C)(C)NC(=O)C1c2ccccc2OCC(=O)N1Cc1ccc2c(c1)OCO2 (centres undefined)	nt	nt	nt	nt	-4.7	nt	nt	nt
O=c1oc2ccccc2c2oc3cc(O)c(O)cc3c12	-0.1	1.2	70.5*	29.1	-1.2	12.3	34.0*	74.0*
COc1ccccc1C(=O)NC(C(=O)NCCc1nc2ccccc2[nH]1)=C(C)C	2.7	-6.1	0.0	0.4	1.2	nt	nt	nt
CN1CCc2cccc3c2C1Cc1ccc(O)c(O)c1-3 (centres undefined)	-83.4*	6.8	48.5*	33.2*	-5.2	nt	45.5*	69.7*
CCN1CCc2c(sc(NC(=O)Cc3ccccc3)c2C(N)=O)C1	0.8	2.3	6.9	7.2	-4.9	nt	nt	nt
COc1ccc(C2C(C(=O)c3cccs3)=C(O)C(=O)N2c2nnc(C)s2)cc1OC (centres undefined)	-59.9*	69.7*	83.5*	83.7*	37.5*	91.0*	128.4*	153.7*
CC(=O)N1CC=C2C(C#N)=C(N)C(C#N)(C#N)C(C)C2C1 (centres undefined)	-3.3	10.7	22.6	16.5	4.9	4.2	nt	nt
COc1ccc(N/C=C/C(=O)c2ccc(C)cc2)c([N+](=O)[O-])c1	-3.0	6.9	-7.1	-1.4	-9.6	nt	nt	nt
SMILES	MEX-5 binding	GLD-1 TGE inh	MCL1-BIM inh	Bcl-xL primary	E coli Lon inh	EBV gp42 block	BCLXL inh confirm	MCL1 BIM confirm
C/C(=N\NC(=O)c1cc(C)oc1C)c1ccc2ccccc2c1	0.1	-4.6	1.6	0.2	-7.7	nt	nt	nt
O=C1N=C2N(CCN3CCCCC3)c3ccccc3N2/C1=C\c1ccc([N+](=O)[O-])s1	nt	nt	nt	nt	2.1	nt	nt	nt
CCCN(CCC)C(=O)c1ccc2c(c1)N(CC)C(=O)c1ccccc1S2(=O)=O	2.1	71.9*	126.7*	116.8*	-3.7	nt	8.2	5.4
CC1CC(=O)c2c(cc3c(-c4c(O)cc(O)c5c(O)c6c(cc45)OC(C)CC6=O)c(O)cc(O)c3c2O)O1 (centres undefined)	-34.8*	5.4	76.0*	44.4*	7.9	4.1	24.6	22.9
Cc1cc(C=C2C(=O)c3ccccc3C2=O)c(C)n1C	-2.8	25.7	70.7*	50.9*	3.9	38.6	33.6*	55.4*
COCCC(=O)N1CCC(Oc2ccc(C(=O)NCCC3=CCCCC3)cc2)CC1	2.0	3.4	3.4	6.9	-5.7	nt	nt	nt
O=C(O)c1ccccc1NS(=O)(=O)c1cccc(-n2sc3ccccc3c2=O)c1	-49.9*	9.9	55.9*	23.4	14.2	nt	35.0*	68.3*
O=C(O)C1Nc2c(Cl)cc(Cl)cc2C2C=CCC12 (centres undefined)	-73.1*	2.1	105.1*	84.8*	-12.4	nt	51.9*	90.7*
COc1cc(/C=c2\sc3nc(=O)c(-c4ccccc4)nn3c2=O)ccc1OCCC(C)C	nt	-10.4	-8.3	-0.1	1.2	-0.7	nt	nt
C=CCOc1ccc(C2C(C(=O)c3cccs3)=C(O)C(=O)N2c2nnc(C)s2)cc1 (centres undefined)	-30.0*	74.3*	100.2*	100.2*	13.3	nt	90.1*	114.5*
CN1C(=O)c2ccccc2NC(=O)[C@]12O[C@@H]2c1cccc(O)c1	-43.8*	25.6	64.7*	61.5*	-19.8	16.3	55.5*	68.6*
CNC(=S)N1N=C(c2ccc(Br)cc2)CC1c1ccc(Br)cc1 (centres undefined)	1.6	4.2	0.9	4.6	-3.7	1.7	nt	nt
